# From PubChem
# A selection: hits, their analogues and other compounds. The true share with any hit is near 2.8%.
# B2AR arrestin ag: beta-arrestin recruitment by human beta2-adrenergic receptor ligands; 44,000 tested, under 10 active; AID 1347077; P07550; HTLA Tango cells, beta-arrestin recruitment, luciferase luminescence, 18 h; Potency, µM (highest dose often 46.1 µM), hits mostly activators;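 note: potency is the fitted concentration of half-maximal effect; 0% = DMSO and full agonism = EC100 isoproterenol or metaproterenol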
# Target sequence (P07550 whole entry, looked up): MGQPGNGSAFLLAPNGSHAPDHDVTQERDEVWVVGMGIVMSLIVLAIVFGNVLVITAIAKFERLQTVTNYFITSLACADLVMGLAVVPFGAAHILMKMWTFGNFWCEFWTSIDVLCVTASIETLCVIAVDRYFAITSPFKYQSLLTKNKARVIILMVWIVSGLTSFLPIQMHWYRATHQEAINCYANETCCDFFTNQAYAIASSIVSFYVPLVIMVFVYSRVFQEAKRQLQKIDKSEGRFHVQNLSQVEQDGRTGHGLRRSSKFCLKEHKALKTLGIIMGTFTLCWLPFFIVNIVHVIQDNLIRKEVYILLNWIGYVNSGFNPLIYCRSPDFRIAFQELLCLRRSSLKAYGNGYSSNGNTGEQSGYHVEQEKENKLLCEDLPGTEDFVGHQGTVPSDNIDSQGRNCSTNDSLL
#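 First, Tango cells carrying beta2-AR and beta-arrestin fusions received compound up to 46 microM. After 18 hr at 37 degrees C, luciferase substrate was added for 15 minutes, then luminescence gave %Activity for curve fitting.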
# FH mod: Identification of activators of human fumarate hydratase by quantitative high-throughput screening; Fumarate hydratase, mitochondrial (Homo sapiens), P07954; FH coupled MDH/diaphorase resazurin fluorescence, 15 min; Potency, µM (doses to about 79.9 µM), for inactives: at the top dose activity change, negative = inhibition, most hits filed as inhibitors; 54,000 tested, 0.22% active; note: potency is the fitted concentration of half-maximal effect; % is set by controls: 0 for no effect and ±100 for the full control effect; the screen sought activators but most active calls are inhibition curves; nearly all actives have a fitted effect of over 45% in size
# GPR32 ag: agonists of human resolvin D1 receptor DRV1 (GPR32). O75388. activation, % at 76.9 µM. AID 1346428. 48,000 tested, 2.5% active. CHO-K1 GPR32 beta-arrestin PathHunter luminescence, 90 min; zero percent set by DMSO-only wells;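 active = activation of at least 60% and not above a set upper limit, about 1 call in 100 departs from these limits; inconclusive = activation of 40% to 60%, or above that upper limit; inactive = activation under 40%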; note: 0% is about no effect
#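 Beta-arrestin recruitment read-out: luminescence from complemented beta-Gal in CHO-K1 GPR32 PathHunter cells, measured 1 h after detection reagent at ambient temperature following 90 min compound exposure at 37 °C; DMSO served as basal (EC0) control.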
# GALC G270D act: raises human GALC G270D mutant activity in cells; Potency, µM (top dose mostly 57.5 µM), usual class: activators; 145M-Twi-hGALC-G270D cells (Twitcher mouse brain line with human GALC G270D), HMU-beta-Gal fluorescence, 48 h; P54803; 45,000 tested, 0.1% active; note: potency is the fitted concentration of half-maximal effect; 0% is about no effect; nearly all actives have a fitted effect of over 65% in size
#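 Fluorogenic HMU-b-Gal hydrolysis (0.1 mM final, pH 5.2 citrate-phosphate with 1 mg/mL sodium taurocholate; carbonate stop buffer) measures mutant GALC activity after compound treatment of live 145M-Twi Twitcher brain cells stably carrying human GALC-G270D, with wild-type GALC line alongside; activation sought.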
# * = called active by the depositor; i = inactive; ? = inconclusive; nt = no result given; ! = not confirmed by another sample; [ ] = another dose, or the depositor's remark. Unless noted, calls come from the whole dose curve; as a rule, active = well fitted curve in the direction sought with a large enough effect; inconclusive = small, poorly fitted or top-dose-only effect, or another doubt; inactive = no such curve, though single readings can be large; an effect the other way counts as inactive or inconclusive.
SMILES,B2AR arrestin ag,FH mod,GPR32 ag,GALC G270D act
COc1cccc(-c2nn3c(=O)cc(CN4CCN(C(=O)/C=C/c5ccccc5)CC4)nc3s2)c1,i,6.6%,46.4,i
C=C[C@](C)(CC/C=C(\C)C(=O)O)O[C@@H]1OC[C@H](O)[C@H](O)[C@H]1O,nt,-2.8%[53.3 µM],nt,nt
CCOC(=O)c1c(N)n(-c2ccc(CC)cc2)c2nc3ccccc3nc12,i,-0.6%,2.7,i
COc1ccc(Cl)cc1NC(=O)Cn1nnc(C(=O)NCc2ccc3c(c2)OCO3)c1N,i,-0.3%,112.3*,i
COc1ccccc1OCCSc1nc(-c2ccc(C(C)(C)C)cc2)nc2cc(=O)[nH]n12,i,nt,65.5*,nt
CC(C)CCNc1ncnc2c1cnn2-c1cccc(Cl)c1,i,-4.9%,91.6*,i
Oc1cccc(Nc2ccnc3cc(-c4cccc(CN5CCOCC5)c4)sc23)c1,nt,-23.7%,nt,nt
CC(=O)OC12COC1CC(O)C1(C)C(=O)C(O)C3=C(C)C(OC(=O)C(O)C(NC(=O)OC(C)(C)C)c4ccccc4)CC(O)(C(OC(=O)c4ccccc4)C21)C3(C)C (stereo not drawn),nt,6.1%,nt,nt
C=CC(=O)N1CCCC(n2nc(-c3ccc(Oc4ccccc4)cc3)c3c(N)ncnc32)C1 (stereo not drawn),nt,-4.8%,nt,nt
O=C1NC(=O)C(c2ccccc2[N+](=O)[O-])=C1Nc1ccc(O)c(Cl)c1,nt,25.1µM*!,-9.3,nt
COc1ccc(NC(=O)C2CCN(c3ccc(Sc4ccc(C)cc4)nn3)CC2)cc1,i,3.1%,63.7*,i
Cc1cc(Nc2cccc(C(F)(F)F)c2)nc2ccc(NC(=O)Cc3ccc(Cl)cc3)cc12,i,?,19.3,i
Cc1cc(C)cc(NC(=O)COc2cccc3c(=O)n(C)ccc23)c1,i,20.1%,85.6*,i
CC1=C(C(=O)OCc2ccc(C)cc2)C(c2ccccc2F)CC(=O)N1 (stereo not drawn),i,-23.2%,66.8*,i
CCOC(=O)c1ccc(NC(=O)c2cnc(N3CCCC3)nc2C)cc1,i,-5.0%,96.4*,i
COC(=O)c1cc(OC)c(O[C@@H]2O[C@@H](C)[C@H](O)[C@@H](O)[C@H]2O)c(OC)c1,nt,0.3%[53.3 µM],nt,nt
Nc1nc(CC(=O)Nc2ccc(CCNCC(O)c3ccccc3)cc2)cs1 (stereo not drawn),nt,27.0%,nt,nt
NS(=O)(=O)c1ccc(NC(=O)CN2C(=O)COc3ccc(Cl)cc32)cc1,i,-13.1%,92.8*,i
Cc1ccc2c(CNCc3ccc(C)o3)c(C(=O)O)n(Cc3ccc(F)cc3)c2c1,i,?,?,i
C=C(C)[C@@H]1CC[C@]2(C(=O)O)CC[C@]3(C(=O)O)[C@H](CCC4[C@@]5(C)CCC(=O)C(C)(C)C5CC[C@]43C)C12 (stereo partly drawn),nt,0.1%[53.3 µM],nt,nt
CC(C)(C)c1ccc(OCCSc2nc(-c3cccs3)nc3cc(=O)[nH]n23)cc1,i,nt,67.9*,nt
Cc1ccc(-c2nc3scc(CCNS(=O)(=O)c4ccc(Oc5ccccc5)cc4)n3n2)cc1,i,-2.3%,-4.7,i
O=C(O)C1CN(Cc2ccc(-c3nc4cc(Cc5ccccc5F)ccc4s3)c(F)c2)C1,nt,8.8%[13.5 µM],nt,nt
O=C1NC(=O)/C(=C\c2ccc3nccc(-c4ccncc4)c3c2)S1,nt,25.1µM*,nt,nt
CCN(CCCNC(=O)c1cc2c(Cl)nc3ccccc3c2s1)Cc1ccccc1,i,?,95.3*,i
SMILES,B2AR arrestin ag,FH mod,GPR32 ag,GALC G270D act
COc1ccc(Nc2c3c(nc4nncn24)CCC3)cc1OC,i,2.0%,93.3*,i
CCC(=O)N1CCc2cc(S(=O)(=O)CCC(=O)Nc3ccc(Cl)c(C(F)(F)F)c3)ccc21,i,0.8%,88.1*,i
O=C(/C=C\c1ccc(O)cc1)N[C@@H](Cc1ccc(O)cc1)C(=O)O,nt,-0.8%[53.3 µM],nt,nt
C=C1Cc2c(Cl)cc3[nH]c4c5c3c2[C@@]2(O)[C@@H]1C[C@@H]2C(C)(C)O[C@H]5C1CC[C@@]2(O)[C@@]35O[C@@H]3[C@H]3OC(C)(C)[C@H]3O[C@H]5CC[C@]2(C)[C@@]41C (stereo partly drawn),nt,1.7%[20.6 µM],nt,nt
Oc1cccc(Nc2ncnc3sc4c(c23)CCCC4)c1,i,7.4%,66.2*,i
Cc1ccc(-c2nc(-c3cc4cccc(OCc5cccc(F)c5)c4oc3=O)no2)cc1,i,-5.3%,82.2*,i
CC(C)=C/C=C\[C@H](C)[C@H]1CC[C@]2(C)C[C@@H]3C(C)=CC(=O)C3/C(CO)=C\C[C@@H]12 (stereo partly drawn),nt,-1.4%[53.3 µM],nt,nt
COc1ccc(NS(=O)(=O)c2ccc3c(c2)[C@H]2C=CC[C@H]2[C@@H](c2ccc(C(=O)O)cc2)N3)cc1,i,35.5µM*,-9.6,i
C=C[C@@H]1[C@H](O[C@@H]2O[C@H](CO)[C@@H](O)[C@H](O)[C@H]2O)OC=C(C(=O)O)[C@H]1CCOC(=O)/C=C/c1ccc(O)c(O)c1,nt,-7.9%[53.3 µM],nt,nt
Cn1ccc2c(OCC(=O)NCc3ccc(F)cc3)cccc2c1=O,i,-8.1%,68.1*,i
CN1C(=O)Cc2cc(S(=O)(=O)CCC(=O)Nc3ccc(Cl)c(C(F)(F)F)c3)ccc21,i,-7.7%,-5.3,i
CCOC(=O)c1ccc(NC(=O)c2cc3cc(C)ccc3n2C)cc1,i,-3.2%,72.4*,i
C=Cc1ccc(Cn2c(C(=O)O)c(CNCc3ccc(F)cc3)c3ccc(C)cc32)cc1,i,-27.8%,90.9*,i
O=c1cc(-c2ccccc2)oc2ccc(O)cc12,nt,-11.5%,nt,nt
CCc1ccccc1Nc1cc(C(=O)NCCCN(C)C2CCCCC2)c2ccccc2n1,i,-1.1%,78.5*,i
COc1cc(O)c2c(c1)/C=C/C[C@H](O)[C@H](O)C(=O)/C=C\C[C@H](C)OC2=O,nt,-5.7%,nt,nt
CCn1ccc2c(OCC(=O)NCc3ccc(F)cc3)cccc2c1=O,i,-7.5%,23.1,i
CCS(=O)(=O)N1CCc2cc(C(=O)N3CCN(c4cccc(C(F)(F)F)c4)CC3)ccc21,i,-34.5%,64.7*,i
CC(C)c1ccc(-c2cc(=O)c3ccccc3o2)cc1,nt,-7.9%,nt,nt
Cc1cc(C)c(NC(=O)CSc2nc3ccccc3c3nc(CCn4cncc4C)nn23)c(C)c1,i,-0.4%,14.8,i
CCOc1cccc(NC(=O)C2CC(=O)N(CC)C(=Nc3ccc(F)cc3)S2)c1 (stereo not drawn),i,-21.7%,80.5*,i
